# In PubChem BioAssay AID720531 (The Scripps Research Institute Molecular Screening Center, 2013):
# Hit rate of the full screen: of about 1,000 compounds, about 270 (27%) were called active. The list is a sample of the results. Values without a mark were called inactive. Rule as the data show it: active = inhibition above about 14%; inactive = the rest.
# Target: Methyl-CpG-binding domain protein 2 (Homo sapiens) (UniProt Q9UBB5)
# Experiment: MBD2-DBD methyl-oligonucleotide interaction blockers – biochemical, TR-FRET, DNA-binding domain, human, confirmation (AID 720531)
# Settings: TR-FRET MBD2-DBD binding to methylated oligonucleotide; at 4.4 µM; hits give high values
# Chain of Methyl-CpG-binding domain protein 2 (Homo sapiens) (Q9UBB5 whole entry, looked up, the tested form may be a part): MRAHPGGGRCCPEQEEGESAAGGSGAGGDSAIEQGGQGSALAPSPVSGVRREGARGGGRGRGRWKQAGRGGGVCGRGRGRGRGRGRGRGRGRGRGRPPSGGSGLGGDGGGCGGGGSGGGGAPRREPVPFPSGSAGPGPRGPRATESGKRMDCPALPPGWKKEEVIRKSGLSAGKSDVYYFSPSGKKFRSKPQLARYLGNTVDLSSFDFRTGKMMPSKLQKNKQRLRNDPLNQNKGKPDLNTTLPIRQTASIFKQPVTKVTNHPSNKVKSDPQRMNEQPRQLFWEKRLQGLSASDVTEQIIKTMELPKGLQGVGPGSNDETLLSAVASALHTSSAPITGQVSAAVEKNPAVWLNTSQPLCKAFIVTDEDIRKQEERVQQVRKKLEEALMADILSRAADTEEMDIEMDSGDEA
row,Structure (SMILES),inhibition
1,O=C1NC(=O)N(Cc2ccco2)C(=O)/C1=C\c1ccc(-c2ccc(F)cc2)o1,4.49%
2,COc1ccc(N2C(=O)/C(=C/c3ccco3)C(=O)NC2=S)cc1,88.4% (active)
3,Cc1cc(/C=C2/C(=O)NC(=O)N(Cc3ccco3)C2=O)c(C)n1-c1ccc(C(=O)O)cc1,3.26%
